Rows were chosen to be rich in hits. Some 2.4% of all compounds tested hit in one or more screens of this group.
SENP8 block-1 = blocks the human protease SENP8; Q96LD8; purified SENP8, Z-RLRGG-aminoluciferin cleavage, luminescence; inhibition, % at 10 µM; 1.2% of 330,000 active; AID 2540; in the data active = inhibition above about 50%
Target sequence (Q96LD8 whole entry, looked up): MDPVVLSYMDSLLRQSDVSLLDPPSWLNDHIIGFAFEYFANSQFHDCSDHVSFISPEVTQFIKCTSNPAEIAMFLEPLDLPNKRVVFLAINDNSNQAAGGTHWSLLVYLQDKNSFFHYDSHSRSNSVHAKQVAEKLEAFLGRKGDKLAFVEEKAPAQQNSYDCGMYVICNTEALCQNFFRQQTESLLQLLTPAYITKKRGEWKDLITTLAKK
SENP8 block-2 = blocks human SENP8 cleavage of Nedd8 substrate; Q96LD8; 0.64% of 360,000 active; inhibition, % at 20 µM; recombinant SENP8, Nedd8 substrate fluorescence; AID 602440; in the data active = inhibition mostly above about 40%, no sharp cut-off; inactive = mostly below about 27%
Platelet DG rel = modulates dense granule release in human platelets | human platelet-rich plasma, SFLLRN dense granule ATP release, luminescence | inhibition, %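 (compounds screened at 7.5 µM in platelet-rich plasma)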 | 0.22% of 300,000 active;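 active = mean replicate score, as percent of positive control, at or above 50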
SENP6 inh = SENP6 protease inhibition; Recombinant SENP6 catalytic domain, aminoluciferin luminescence; Q9GZR1; 1.8% of 330,000 active; inhibition, % at 10 µM;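 active = inhibition above about 50% at the single tested dose, limit read from the data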;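 note: plate controls were DMSO wells with enzyme for no effect and DMSO wells lacking enzyme for full effect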
SENP7 inh = inhibitors of human SENP7 protease | 1.5% of 330,000 active | AID 434973 | inhibition, % at 5 µM | recombinant SENP7, Z-RLRGG-aminoluciferin luminescence, 40 min | Q9BQF6;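 active = inhibition above about 50% at the single test dose, limit read from the data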;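 note: plate controls were DMSO with enzyme for no effect and no enzyme buffer wells for full effect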
SENP8 confirm = confirmation of human SENP8 protease inhibitors | shares compounds with SENP7 inh | Recombinant SENP8, Z-RLRGG-aminoluciferin luminescence, 60 min | inhibition, % at 12.5 µM | 40% of 6,200 active;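 active = mean inhibition across replicates above about 50%, limit read from the data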
SENP6 confirm = human SENP6 inhibition, confirmed; shares compounds with SENP7 inh; recombinant SENP6, Z-RLRGG-aminoluciferin luminescence; inhibition, % at 12.5 µM; 58% of 6,200 active
SENP7 conf = confirmation of human SENP7 protease inhibitors; inhibition, % at 12.5 µM; recombinant SENP7, Z-RLRGG-aminoluciferin luminescence, 40 min; shares compounds with SENP7 inh; 69% of 6,200 active; AID 488917
Casp3 select = selectivity test for SENP inhibitors: human caspase-3 inhibition; shares compounds with SENP7 inh; purified caspase-3, Z-DEVD-aminoluciferin luminescence, 60 min; inhibition, % at 12.5 µM; 60% of 6,200 active; AID 488918;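 active = mean inhibition above about 50%, limit read from the data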;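 note: plate controls were enzyme with DMSO for no effect and wells without caspase-3 for full effect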
Target sequence (P42574 28-227 limits assumed): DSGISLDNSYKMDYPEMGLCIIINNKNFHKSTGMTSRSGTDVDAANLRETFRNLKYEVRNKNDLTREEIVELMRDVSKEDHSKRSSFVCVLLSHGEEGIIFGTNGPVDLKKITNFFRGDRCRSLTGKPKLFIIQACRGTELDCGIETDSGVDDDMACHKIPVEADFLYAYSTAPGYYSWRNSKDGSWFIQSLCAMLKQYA
SENP luc ctr = luminescence interference (SENP counter-screen) | shares compounds with SENP7 inh | Pre-incubated SENP8/Z-RLRGG-aminoluciferin, luciferase luminescence interference | inhibition, % at 12.5 µM | 39% of 6,200 active | AID 488919;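 active = mean inhibition above about 50% when retested at one dose, limit read from the data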;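 note: plate controls were DMSO wells with completed reaction for no effect and substrate without enzyme for full effect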
The depositor's hits bear a star; . = not tested or not shown; ! = not confirmed by another sample.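 Rule for the calls, unless noted: active = mean inhibition above about 50% in the one-dose retest (limit read from the data); inactive = the rest.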

SMILES	SENP8 block-1	SENP8 block-2	Platelet DG rel	SENP6 inh	SENP7 inh	SENP8 confirm	SENP6 confirm	SENP7 conf	Casp3 select	SENP luc ctr
CCN(CC)CCN1C(=O)Cn2c(C)c(C)c3cccc1c32	-8.4	20.1	-3.9	-13.9	58.2*!	-4.6	2.8	0.0	-0.5	0.4
COc1cccc(Nc2nc(-c3sc(NC(=O)c4ccccc4)nc3C)cs2)c1	34.7	-88.1	1.8	59.4*	40.2	11.9	10.7	20.3	36.9	12.2
O=C(NCc1ccccc1)C(Cc1ccccc1)N1C(=O)C2C3CCC(C3)C2C1=O (centres undefined)	-5.2	6.6	6.2	-8.9	-0.5	.	.	.	.	.
c1ccc(-c2ccc(-c3nc(-c4cccnc4)no3)cc2)cc1	90.1*	-17.2	22.6	97.2*	98.8*	70.2*	71.3*	80.2*	87.7*	35.3
Cc1ccc(NC(=O)/C(=C\c2ccc([N+](=O)[O-])cc2)NC(=O)c2ccccc2)cc1	-1.1	25.5	-1.9	-4.2	-1.2	.	.	.	.	.
O=[N+]([O-])c1ccccc1OCc1nc(-c2cccs2)no1	2.0	11.7	4.5	-15.5	13.7	.	.	.	.	.
CC1(C)CCCC2=C1CC1C(=O)N(N)C(=O)C1C2 (centres undefined)	-5.9	15.3	-2.2	-11.7	-0.9	.	.	.	.	.
c1ccc(-c2noc(-c3cccnc3)n2)cc1	58.2*	12.0	5.7	76.0*	6.8	2.6	60.3*	88.2*	77.4*	15.5
CCOc1ccc(S(=O)(=O)/N=C(/Nc2ccc(OC)cc2)c2ccccc2)cc1	-0.3	6.3	0.5	4.1	-3.4	.	.	.	.	.
COc1ccc(C(=O)Nc2ccc(N3CCN(C(=O)c4cccs4)CC3)cc2)cc1Br	5.6	15.9	-2.0	12.7	-2.8	.	.	.	.	.
O=C(CNc1cccc2ccccc12)N/N=C/c1ccc[nH]1	5.7	-359.1	-3.7	6.9	-2.0	.	.	.	.	.
CCc1ccccc1N(C(C)=O)c1nc(CN=C=S)cs1	-7.9	13.4	-0.4	-7.1	-6.5	.	.	.	.	.
Cn1c(-c2ccc(Br)o2)nc2cc(Br)ccc21	85.2*	-32.9	.	95.5*	83.5*	8.2	89.7*	90.6*	89.1*	38.3
Cc1nn2cc(-c3ncc(C(F)(F)F)cc3Cl)cnc2c1Br	75.9*	-13.2	5.8	83.0*	90.2*	60.9*	59.8*	27.9	40.5	20.4
CC1=C(C(=O)N(C)C)CC(CC(=O)NC2CCCC2)C(=O)N1CCC1=CCCCC1 (centres undefined)	.	11.2	.	.	.	.	.	.	.	.
Cc1ccc(C(=O)Nc2cccc([N+](=O)[O-])c2)cc1S(=O)(=O)Nc1cccc(C(=O)O)c1	16.1	3.8	1.7	9.1	9.2	.	.	.	.	.
c1ccc(-c2ccc(-c3nc(-c4ccncc4)no3)cc2)cc1	82.9*	-8.9	22.7	90.9*	22.9	41.6	37.3	27.4	71.7*	6.1
O=C(Nc1ccc(Cl)c(Cl)c1)Nc1ccccc1C(=O)O	97.6*	-262.5	29.6	99.9*	100.5*	3.8	101.3*	104.2*	99.9*	100.0*
O=C(Nc1ccccc1)OCc1cnc(Cl)s1	-5.3	12.6	-0.5	-4.4	8.4	.	.	.	.	.
CC(=O)c1cc2c(=O)c3ccccc3oc2nc1C	9.8	8.5	22.6	17.7	5.6	.	.	.	.	.
C=CCN(CC=C)C(=S)Nc1ccc2nsnc2c1	45.8	-211.3	-3.0	74.9*	26.1	3.6	15.2	9.5	10.9	10.1
Cc1ccc(NCc2nc3ccccc3n2C)cc1	12.3	-76.5	17.9	38.7	3.5	.	.	.	.	.
N#Cc1c(N)n(CCNC(=O)c2ccccc2)c2nc3ccccc3nc12	3.0	-408.3	2.2	15.9	9.6	.	.	.	.	.
Cn1cccc1/C=C1\Cc2ccccc2C1=O	91.9*	-255.6	36.0	-7.9	92.9*	66.5*	91.0*	99.2*	92.7*	36.1
Oc1ccc(/C(Cc2ccc3ccccc3n2)=N\Nc2ccccc2)c(O)c1	-2.5	-14.1	-1.8	0.7	-1.3	.	.	.	.	.

Screening results as filed in PubChem.
